The target in the assay is Dual specificity tyrosine-phosphorylation-regulated kinase 1A (Homo sapiens) (UniProt Q13627). Nature of the assay: Confirmation Assay for Inhibitors of Dyrk1a (Kinase-Glo Assay): KU probe. The settings on record: Kinase-Glo ATP luminescence. The source says:
NIH Molecular Libraries Probe Production Centers Network [MLPCN] NIH Chemical Genomics Center [NCGC] MLSCN Grant: 1R03MH084827-01 PI Name: Tom Misteli NCGC Assay Overview: The CMGC group of protein kinases which includes CDK-like kinases (Clk) and Dyks are essential kinases found in all eukaryotes. Clks have been implicated to play a role in the regulation of alternative splicing; while Dyrks, in particular over expression of Dyrk1A, has been linked to diseases as Down syndrome (DS; OMIM 190685) and Alzheimer disease (AD; OMIM 104300). Among the members of the CMGC group, the Clks and the Dyrks are very closely related therefore to determine validity and selectivity of an active compound observed in the CLK4 qHTS screen (AID:1770), a bioluminescent counter-screen against Dyrk1A was developed. […]
NCGC Assay Protocol Summary: Two uL/well of substrate solution (8uM Dyrktide, 2uM ATP, 25mM Tris-HCl pH 7.5, 10mM MgCl2 , 0.5mM EGTA, 5mM cystein, 0.01% Triton X-100 final concentration) was dispensed into 1536-well assay plates (Greiner, solid white, medium-binding plates) with Aurora Discovery BioRAPTR Flying Reagent Dispenser (FRD, Beckton-Dickenson). […] The plates were spun for 30 seconds (1000 rpm) and incubated at ambient temperature for 2 minutes followed by a luminescence read using Perkin Elmer ViewLux plate reader at 3 seconds exposure time and 2x binning.

Results filed as inconclusive are left out. Calls of active or inactive are those of the source. Calls come from the whole dose curve; as a rule, active = well fitted inhibition curve with a large enough effect; inconclusive = small, poorly fitted or top-dose-only effect; inactive = flat fitted curve, though single readings scatter.

Potency data for 1 compound are collected here from PubChem BioAssay AID624093 (National Center for Advancing Translational Sciences (NCATS), 2012).

On to `Cc1cc(CNc2ccnc(-c3ccc4c(c3)OCO4)n2)cnc1F`, for which the Potency is 18.4 µM (active).
